Measurements taken from PubChem BioAssay (EPA / NIEHS).
Active and inactive are the calls of the source. The calls were made as follows: active = hit-call score of the fitted dose curve at least 0.9, where 1 is the maximum; inactive = score below 0.9.

Experiments:
Details in all cases: mRNA level, 48 h; actives raise or lower the signal
[1] = read-out: Potassium channel subfamily K member 1 (KCNK1), KCNK1 (gene 3775); assay: LTEA_HepaRG_KCNK1: Life Technologies and Expression Analysis (LTEA) Assay for Potassium channel subfamily K member 1 (KCNK1) using HepaRG (AID 2283511)
Method in brief: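 KCNK1 transcript measured by TaqMan qRT-PCR against three housekeeping genes, after HepaRG cells were treated 48 h with eight half-log concentrations (top 100 uM, 0.5% DMSO). Curves fitted bidirectionally relative to vehicle.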

[2] = read-out: Keratin 19 (KRT19), KRT19 (gene 3880); assay: LTEA_HepaRG_KRT19: Life Technologies and Expression Analysis (LTEA) Assay for Keratin 19 (KRT19) using HepaRG (AID 2283512)
Method in brief: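 Differentiated HepaRG cells in serum-free induction medium, exposed 48 h in duplicate to 8 half-log concentrations up to 100 uM in 0.5% DMSO. KRT19 mRNA by qRT-PCR, normalized to ACTB, GAPDH, POLR2A; bidirectional fit vs DMSO.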

[3] = read-out: JUN Transcription Factor, JUN (gene 3725); assay: LTEA_HepaRG_JUN: Life Technologies and Expression Analysis (LTEA) Assay for JUN Transcription Factor using HepaRG (AID 2283513)
Method in brief: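 Gene-expression endpoint: JUN mRNA (qRT-PCR, normalized to three reference genes) in HepaRG cultures treated 48 h with chemicals, duplicate wells, 100 uM maximum with half-log dilutions; bidirectional fitting relative to 0.5% DMSO.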

[4] = read-out: matrix metalloproteinase-10 (MMP10), MMP10 (gene 4319); assay: LTEA_HepaRG_MMP10: Life Technologies and Expression Analysis (LTEA) Assay for matrix metalloproteinase-10 (MMP10) using HepaRG (AID 2283517)
Method in brief: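 Expression measured by TaqMan qRT-PCR with ACTB/GAPDH/POLR2A normalisation after 48 h chemical exposure of HepaRG cells. Eight half-log concentrations, top 100 uM, 0.5% DMSO vehicle, duplicates; gain or loss fitted against vehicle.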

MYC, MYC (gene 4609) = assay: LTEA_HepaRG_MYC: Life Technologies and Expression Analysis (LTEA) Assay for MYC using HepaRG (AID 2283518)
Method in brief: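 Differentiated HepaRG cells exposed 48 h in serum-free induction medium to 8 concentrations (top 100 uM, half-log steps; 0.5% DMSO), duplicate. MYC mRNA measured by Fluidigm qRT-PCR, normalized to ACTB, GAPDH, POLR2A; bidirectional fit versus DMSO.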

[5] = read-out: Paternally Expressed 10 (PEG10), PEG10 (gene 23089); assay: LTEA_HepaRG_PEG10: Life Technologies and Expression Analysis (LTEA) Assay for Paternally Expressed 10 (PEG10) using HepaRG (AID 2283520);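 as to AC50: PEG10 transcript by qRT-PCR normalised to ACTB GAPDH and POLR2A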
Method in brief: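 After 48 h exposure of differentiated HepaRG cells (0.5% DMSO vehicle, eight concentrations up to 100 uM, duplicates), PEG10 mRNA was measured by TaqMan qRT-PCR. Values were normalised to endogenous control genes and analysed bidirectionally against vehicle.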

[6] = read-out: Lipoprotein lipase (LPL), LPL (gene 4023); assay: LTEA_HepaRG_LPL: Life Technologies and Expression Analysis (LTEA) Assay for Lipoprotein lipase (LPL) using HepaRG (AID 2283515)
Method in brief: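 LPL transcript levels quantified by TaqMan qRT-PCR against three housekeeping genes after 48 h chemical treatment of HepaRG cells. Eight-point half-log series from 100 uM in 0.5% DMSO, tested in duplicate; bidirectional fitting versus vehicle.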

[7] = read-out: MicroRNA 122 (MIR122), gene 406906; assay: LTEA_HepaRG_MIR122: Life Technologies and Expression Analysis (LTEA) Assay for MicroRNA 122 (MIR122) using HepaRG (AID 2283516); also: the transcript read is the microRNA miR-122
Method in brief: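 Changes in transcript abundance, up or down relative to 0.5% DMSO vehicle, were scored after 48 h chemical treatment of HepaRG cells (maximum 100 uM). Quantification used TaqMan qRT-PCR normalized to housekeeping genes.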

[8] = read-out: matrix metalloproteinase-3 (MMP3), MMP3 (gene 4314); assay: LTEA_HepaRG_MMP3: Life Technologies and Expression Analysis (LTEA) Assay for matrix metalloproteinase-3 (MMP3) using HepaRG (AID 2283519)
Method in brief: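 Fluidigm-based TaqMan qRT-PCR, normalized to ACTB, GAPDH and POLR2A and fitted bidirectionally versus 0.5% DMSO, measured transcript levels. Treatment: duplicate 48 h exposures of HepaRG cells, ~100,000/well, to eight half-log concentrations topping at 100 uM.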

Measured: AC50

CC/C(=C(/CC)c1ccc(O)cc1)c1ccc(O)cc1
active: [2] 9.92 µM | [3] 79.2 µM | [4] 86.9 µM | [5] 67.1 µM
inactive: [1] | MYC, MYC (gene 4609)

CC[C@@H]1C[C@H](N(Cc2cc(C(F)(F)F)cc(C(F)(F)F)c2)C(C)=O)c2cc(C(F)(F)F)ccc2N1C(=O)OC(C)C
inactive: [1] | [2] | [3] | [4] | MYC, MYC (gene 4609)
active: [5] 11.6 µM

CCN(Cc1cccnc1)C(=O)c1cccc(Cl)c1[C@]1(C)C(=O)N(Cc2ccc(OC)cc2OC)c2ccc(Cl)cc21
active: [1] 15 µM | [2] 27 µM | [6] 10.4 µM | [7] 18.1 µM | [4] 17.7 µM | MYC, MYC (gene 4609) 25.3 µM | [5] 10.2 µM
inactive: [3]

COc1cc(C(=O)NC2CCN(C)CC2)ccc1Nc1ncc2c(n1)N(C1CCCC1)CC(F)(F)C(=O)N2C
active: [2] 12.3 µM | [3] 25.9 µM | [4] 26.3 µM | MYC, MYC (gene 4609) 14.7 µM | [8] 4.65 µM
inactive: [1] | [7] | [5]

O=C(O)c1ccccc1-n1cc(C(=O)O)c(=O)c2cc(Nc3c(F)cc(F)cc3Cl)c(Cl)cc21
active: [5] 21.1 µM
not listed: [8]
inactive: all other assays above

C[C@]12CC[C@@H]3c4ccc(O)cc4CC[C@H]3[C@@H]1CC[C@H]2O
inactive: [1] | [2] | [3] | [4] | MYC, MYC (gene 4609)
active: [5] 50 µM

Cc1oc2c(NC(=O)c3c(Cl)cccc3Cl)cccc2c1C(C)(C)O
active: [1] 43.6 µM | [2] 50 µM | [4] 70.8 µM | MYC, MYC (gene 4609) 50 µM | [5] 3.27 µM
inactive: [3]

OCCO
not listed: [7]
inactive: all other assays above

COc1cccc([C@H](O)C2CCN(CCc3ccc(F)cc3)CC2)c1OC
active: [2] 15.3 µM | [6] 71.6 µM | [5] 9.92 µM
not listed: [8]
inactive: all other assays above

CC1=CC(=O)/C(=C(/C)O)C(=O)O1
not listed: [6]
inactive: all other assays above

CN1C(=O)N(c2ccccc2Br)Cc2cnc(Nc3ccc4c(c3)OCC(CO)O4)nc21 (stereo not drawn)
active: [2] 6.5 µM | [3] 12.1 µM | [6] 31.8 µM | [7] 63.2 µM
not listed: [8]
inactive: all other assays above

c1ccc2ccccc2c1
not listed: [7] | [8]
inactive: all other assays above

CCCCOC(=O)c1ccc(O)cc1
not listed: [7]
inactive: all other assays above

NCc1cccc(C2CCN(C(=O)c3ccc(C#Cc4ccccc4F)o3)CC2)c1
active: [2] 9.92 µM | [5] 24.7 µM
not listed: [7]
inactive: all other assays above

Oc1ccc2ccccc2c1
not listed: [6] | [7]
inactive: all other assays above

CCN(CC)C(=O)c1cc(S(=O)(=O)Cc2ccccc2)c(N2CCC(c3ccccc3)CC2)cc1N(CC)CCN(C)C
active: [3] 30.4 µM | [4] 30.5 µM
not listed: [6] | [7]
inactive: all other assays above

Cc1ccc2oc(CN(Cc3ccccc3)C(=O)Nc3c(F)cc(F)cc3F)c(-c3ccc(Cl)cc3)c2c1
active: MYC, MYC (gene 4609) 44.2 µM
not listed: [6] | [8]
inactive: all other assays above

O=c1ccc2ccccc2o1
not listed: [7]
inactive: all other assays above

O=C(O)Cn1c(=O)n(Cc2ccc(Br)cc2F)c(=O)c2ccc(Cl)cc21
active: [2] 50 µM | [6] 9.92 µM
not listed: [7]
inactive: all other assays above

O=C(Nc1ccc(Cl)cc1)Nc1ccc(Cl)c(Cl)c1
active: [1] 29 µM | [2] 14.6 µM | [3] 22.8 µM | [6] 12.7 µM | [4] 27.6 µM | MYC, MYC (gene 4609) 28.6 µM | [8] 28.1 µM | [5] 21.8 µM
